# Compounds with a hit are over-represented: about 18% of the library has one in this group of screens.
# IL-1B inflam inh: inflammasome signaling inhibition, IL-1 beta readout; THP-1 LPS/ATP IL-1B secretion, AlphaLISA, 16 h; active compounds read low; activity change, % at 57.5 µM; 4.7% of 360,000 active; AID 743279; in the data active = activity change below about -50%; inconclusive = mostly about -30% to -49%
#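 THP-1 cells pretreated 1 hr with compounds (up to 57.5 uM final), then stimulated with LPS (250 ng/mL final) plus ATP (1.25 mM final); secreted IL-1B measured by AlphaLISA after 16 hr, decreased signal indicating inhibition.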
# HepG2 tox: HepG2 cytotoxicity, counter-screen for TGF-b inhibitors; HepG2 CAGA-GFP viability, ATP luminescence, 18 h; Potency, µM (top dose mostly 46.1 µM), actives largely listed as cytotoxic; 0.76% of 410,000 active; AID 588856
#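 CellTiter-Glo luminescence gave cytotoxicity after 18 hours at 37 degrees C. The cells were HepG2 CAGA-GFP in 1% FBS DMEM, stimulated with 500 pg/mL TGF-beta after compound addition. %Activity was normalised to no-cell wells (complete cell-killing) and DMSO (no toxicity), and curves were fitted and classified.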
# TDP1 block: inhibitors of human tyrosyl-DNA phosphodiesterase TDP1; Q9NUW8; recombinant TDP1, AlphaScreen DNA substrate cleavage; Potency, µM (doses to about 130 µM), actives largely listed as inhibitors; 0.28% of 350,000 active; note: nearly all actives have a fitted effect of over 40% in size
# Target sequence (Q9NUW8 whole entry, looked up): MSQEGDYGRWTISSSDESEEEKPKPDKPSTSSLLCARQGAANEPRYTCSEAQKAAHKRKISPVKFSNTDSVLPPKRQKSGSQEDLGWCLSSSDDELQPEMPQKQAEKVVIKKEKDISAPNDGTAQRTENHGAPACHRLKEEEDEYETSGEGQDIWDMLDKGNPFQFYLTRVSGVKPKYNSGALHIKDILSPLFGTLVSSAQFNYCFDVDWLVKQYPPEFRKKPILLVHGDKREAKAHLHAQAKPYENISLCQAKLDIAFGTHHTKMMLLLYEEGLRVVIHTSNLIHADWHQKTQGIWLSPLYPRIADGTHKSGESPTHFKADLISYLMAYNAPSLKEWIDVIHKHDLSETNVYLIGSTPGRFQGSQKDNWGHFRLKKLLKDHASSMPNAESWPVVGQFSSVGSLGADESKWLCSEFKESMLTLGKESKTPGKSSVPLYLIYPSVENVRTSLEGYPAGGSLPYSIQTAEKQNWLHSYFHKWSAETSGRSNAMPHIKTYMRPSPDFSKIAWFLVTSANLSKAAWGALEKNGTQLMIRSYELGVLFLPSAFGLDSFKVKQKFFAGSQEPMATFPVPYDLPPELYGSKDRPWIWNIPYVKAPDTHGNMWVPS
#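 Here, a 5' biotin and 3' phosphotyrosine-FITC DNA oligonucleotide reports Tdp1 activity: intact substrate bridges AlphaScreen beads, while cleavage leaves a 3' phosphate and drops signal. All incubations at room temperature.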
# TDP1 cell CPT: DT40-hTDP1 cell growth loss with CPT; AID 686979; Potency, µM (doses to about 46.2 µM), hits mostly inhibitors; 12% of 420,000 active; chicken DT40 Tdp1-/-;hTDP1 cells + 20 nM CPT, ATP luminescence, 48 h; note: nearly all actives have a fitted effect of over 55% in size
#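 Chicken DT40 Tdp1-/- cells complemented with human TDP1, 400 cells/well, exposed to compounds plus 20 nM camptothecin for at least 48 h at 37 C; viability read as ATP content by CellTiter-Glo luminescence.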
# TDP1 cell noCPT: qHTS for Inhibitors of human tyrosyl-DNA phosphodiesterase 1 (TDP1): qHTS in cells in absence of CPT. DT40 Tdp1-/- hTDP1 cells, no CPT, ATP luminescence, 48 h. Potency, µM (titrated, usually from 46.2 µM), usual class: inhibitors. 15% of 420,000 active. AID 686978, 2013; note: nearly all actives have a fitted effect of over 55% in size
#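 Luminescent ATP content (CellTiter-Glo) served as the growth readout. Knockout chicken DT40 cells expressing human TDP1 were exposed to compounds without camptothecin for a minimum 48 hr at 37 °C.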
# TGFb inhibitor: blocks TGF-b signaling; AID 588855; HepG2 CAGA-GFP TGF-b/SMAD3 reporter, GFP fluorescence, 18 h; TGF-beta stimulated, 500 pg/mL final; Potency, µM (top dose mostly 46.1 µM), most hits filed as inhibitors; 1.2% of 410,000 active; note: nearly all actives have a fitted effect of over 65% in size
#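 HEPG2 CAGA-GFP reporter cells (1000/well, DMEM with 1% FBS) received compounds, then recombinant TGF-beta at 500 pg/mL final for 18 hours at 37 degrees C. Per-cell GFP summed per well was normalised to unstimulated and stimulated DMSO controls before curve fitting.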
# Hits are given with their value; – = inactive; ? = inconclusive; · = no result given; [ ] = dose if it differs, or a comment. Unless noted, calls come from the whole dose curve; as a rule, active = well fitted curve in the direction sought with a large enough effect; inconclusive = small, poorly fitted or top-dose-only effect, or another doubt; inactive = no such curve, though single readings can be large; an effect the other way counts as inactive or inconclusive.
SMILES,IL-1B inflam inh,HepG2 tox,TDP1 block,TDP1 cell CPT,TDP1 cell noCPT,TGFb inhibitor
CCCCCCC(=O)N1CCCC(c2nc(-c3cccc(OC)c3)no2)C1 (centres undefined),-62,–,·,–,?,–
COc1ccc(CNc2nc(-c3ccco3)nn2S(=O)(=O)c2ccc(Cl)cc2)cc1OC,·,–,–,–,–,–
CCc1ccc([C@@H]2CC=C(C(=O)O)[C@H](c3ccc(F)cc3)N2S(=O)(=O)c2ccc(C)cc2)cc1,–,–,–,–,–,?
O=C(Nc1ncnc2c1ncn2[C@@H]1O[C@H](/C=C/C(=O)N2CCN(c3ccc(F)cc3)CC2)[C@@H](O)[C@H]1O)c1ccccc1,?,–,·,–,–,?
OC(c1ccc(F)c(F)c1)c1nc(-c2cnc3ccccc3c2)cs1 (centres undefined),–,–,·,?,20.6µM,–
CCCCCCCCCCCCCC[N+](C)(C)C,·,·,–,0.94µM,0.6µM,·
COc1ccc(CNC(=O)c2cc(=O)c3cc(C)ccc3o2)cc1,–,–,–,–,?,–
Cc1ccc(-c2csc(NC(=O)CN3CCOCC3)n2)cc1C,–,–,·,?,16µM,–
CCOc1ccc(NC(=S)N2CCC(C(=O)c3ccc(F)cc3)CC2)cc1,?,–,·,?,?,–
COc1cc(Br)c(C(C)NC(=O)c2cccc(Br)c2)cc1OC (centres undefined),–,–,–,25.9µM,23.1µM,–
COc1ccccc1CN1C(=O)c2ccccc2C1C(=O)NC1CCC(C)CC1 (centres undefined),–,–,–,–,–,–
CC(C)N(C)c1ncnc2c1ncn2[C@H]1CN(Cc2ccc(Cl)cc2)C[C@@H](CO)O1,–,–,·,?,?,–
COc1ccc(CCCCCCOCc2ccccc2)cc1,–,–,20µM,–,–,–
COc1ccc(Br)cc1/C=N/NC(=O)C[n+]1ccccc1,–,–,·,18µM,13µM,–
CCc1ccc(S(=O)(=O)c2c(C(=O)c3ccc(C)c(C)c3)cnc3ccccc23)cc1,·,–,–,?,13µM,–
COc1ccc2ccccc2c1/C=N/NC(=S)NCCN1CCOCC1,–,–,–,16µM,–,?
COc1ccccc1C(=O)Nc1ccc(C)cc1C(=O)c1ccccc1,–,–,–,–,–,–
Cc1cccc(NC(=O)c2ccc([N+](=O)[O-])s2)n1,–,–,–,8.2µM,5.8µM,14µM
Nc1nc2c(nc(N3CCOCC3)n2COCCO)c(=O)[nH]1,·,–,·,?,?,–
CCc1cc(-c2nnn(-c3cc(C(C)C)ccc3C)c2CC)ccc1-c1cn(CCc2c[nH]c3ccccc23)nn1,–,–,·,23µM,?,–
COc1ccc2cc(C(=O)Nc3ccccc3)sc(=O)c2c1OC,–,–,15.8µM,–,–,–
O/N=C1\CCCc2c1nc(-c1ccccc1F)n2O,–,–,–,–,–,–
Clc1ccc(/C=C/c2ccc3ccccc3n2)cc1Cl,·,–,·,6.3µM,3.5µM,?
COc1cc2nc(N3CCN(C(=O)[C@H]4CCCO4)CC3)nc(N)c2cc1OC,·,·,–,–,–,·
CCOC(=O)c1[nH]c(=O)[nH]c1CNc1ccccc1C#N,–,–,·,–,–,–
SMILES,IL-1B inflam inh,HepG2 tox,TDP1 block,TDP1 cell CPT,TDP1 cell noCPT,TGFb inhibitor
CCOC(=O)c1cnc2ccc(OC(F)(F)F)cc2c1Nc1ccccc1C(=O)O,·,–,–,?,15µM,–
COc1ccc(NC(=O)CSC2=Nc3ccccc3C3=NC(CCC(=O)NCc4ccco4)C(=O)N23)cc1 (centres undefined),·,–,–,12µM,12µM,–
CCOc1ccc2nc(N3CCCC(C(=O)NCCc4ccc(C)cc4)C3)sc2c1 (centres undefined),·,–,–,12µM,15µM,–
O=C(/C=C1\NC2(CCCC2)Cc2ccccc21)C(=O)N/N=C/c1ccc(O)c(O)c1,?,–,–,5.8µM,4.61µM,?
CCC(C)C(CO)NCCCn1cnc2c(OCc3ccccc3)ncnc21 (centres undefined),–,–,·,–,–,–
CCCC(=O)N(Cc1cc2cc(OC)ccc2[nH]c1=O)c1ccccc1OC,–,–,·,15µM,?,–
O=C(Cc1ccccc1)N/N=C/c1ccccc1F,·,·,–,·,·,·
Cc1ccc(-c2nnc3ccc(SCC(=O)c4ccccc4)nn23)cc1,·,–,–,?,14µM,–
COc1ccccc1-c1ccc2ncnc(NC3CCNCC3)c2c1,·,·,·,?,–,·
COc1cc(-c2nc3nc(C)cc(C)n3c2Nc2ccc(Cl)cc2)ccc1O,·,–,–,?,?,12.6µM
CCOc1ccc(S(=O)(=O)N2CCN=C2c2ccccc2)c(C)c1C,–,–,–,16µM,23µM,–
Cc1ccccc1CN1[C@H]2CCCC[C@@H]2OCCS1(=O)=O,·,–,·,?,?,–
CCOC(=O)c1c(C)[nH]c(C)c1S(=O)(=O)N1CCC(C(=O)Nc2ccc(C)cn2)CC1,·,–,–,–,–,–
CCCCOc1cc(C[C@@H]2CNC(=O)N2)ccc1OC,·,·,–,–,–,·
CS(=O)(=O)n1c2ccccc2c(=O)n1-c1ccccc1CCl,–,–,·,?,?,–
COc1ccc(N2C(=O)CS(=O)(=O)C23C(=O)N(Cc2cccc(F)c2)c2ccccc23)cc1OC (centres undefined),·,–,–,–,?,–
Cc1cccc(C(CC(=O)O)NC(=O)C(F)(F)F)c1 (centres undefined),–,–,–,–,–,–
CCC(C)c1ccc(NC(=S)NCc2ccccc2OC)cc1 (centres undefined),–,–,–,?,23µM,?
CC1C=CCC2C(=O)N(c3cc(Cl)ccc3O)C(=O)C12 (centres undefined),–,–,–,–,–,–
CC(C)C[C@H]1CNC(=O)C(=O)N1C[C@@H]1CCCN1C[C@H](Cc1ccccc1)N1C[C@H](Cc2ccccc2)N(CC2CCCCC2)C(=O)C1=O,–,·,·,?,–,·
Cc1ccc(Nc2nc(NCCO)c3ccccc3n2)cc1C,-99,–,·,?,16µM,14µM
CC(C)(C)OC(=O)C[C@@H]1C/C=C\C[C@H](CC(=O)NCCO)C(=O)N2CCC[C@H]2COC1=O,–,–,–,–,–,–
C=CCOC(=O)c1ccccc1C(=O)OCC1CO1 (centres undefined),–,–,·,?,?,–
COc1cccc(CNC(=O)Cc2c(C(=O)O)c(C)cn2C)c1,·,–,–,–,–,–
O=C(CNC(=O)Cc1ccccc1)NCc1cccc(C(F)(F)F)c1,–,–,–[0.0935 µM],–,–,–
CCc1ccc(NC(=O)CSc2c(C)cnc3c2c(=O)n(C)c(=O)n3C)cc1,·,–,–,23µM,23µM,–
Cn1c(N)c(C(=O)COC(=O)c2cc(C(F)(F)F)nc3ccccc23)c(=O)n(Cc2ccccc2)c1=O,–,–,–,23.1µM,?,–

# Source: PubChem BioAssay
